# This is a sample that favours compounds with a hit; in the whole collection about 4% have one here.
# RecA intein inh = Mtb RecA intein splicing inhibitors, primary screen, biochemical, fluorescence, HTS | Protein RecA (Mycobacterium tuberculosis (strain ATCC 25618 / H37Rv)), P9WHJ3 | cell-free RecA intein splicing | inhibition, % (test concentration not listed) | actives 0.75% (n = 290,000) | AID 2221, 2009; in the data active = inhibition above about 30%;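 note: 0% = vehicle wells and 100% = reference inhibitor control wells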
# Mtb FBA inh = Mtb FBA enzyme inhibitors, primary screen, biochemical, fluorescence, strain H37Rv; Fructose-bisphosphate aldolase (Mycobacterium tuberculosis (strain ATCC 25618 / H37Rv)), …; purified M. tuberculosis FBA, fluorescence read-out; inhibition, % at 1 µM; actives 2.3% (n = 360,000); in the data active = inhibition above about 27%;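 note: 0% = vehicle and 100% = reference inhibitor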
# Rv3671c protease = Rv3671c serine protease inhibitors, primary screen, biochemical, fluorescence polarization, M. tuberculosis H37Rv; inhibition, % at 5.96 µM; actives 0.048% (n = 320,000); AID 2606, 2010; in the data active = inhibition above about 38%;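 note: extracellular domain of Rv3671c used as enzyme; 0% = enzyme with DMSO and 100% = no enzyme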
# Mtb UGM inh = M. tuberculosis UGM enzyme inhibitors, primary screen, biochemical, fluorescence polarization, single point; inhibition, % at 10 µM; purified UGM, fluorescence polarization probe displacement; actives 0.06% (n = 320,000); UDP-galactopyranose mutase (Mycobacterium tuberculosis (strain ATCC 25618 / H37Rv)), …; in the data active = inhibition above about 10%, passing the limit was not always enough
# Target sequence (P9WIQ1 whole entry, looked up): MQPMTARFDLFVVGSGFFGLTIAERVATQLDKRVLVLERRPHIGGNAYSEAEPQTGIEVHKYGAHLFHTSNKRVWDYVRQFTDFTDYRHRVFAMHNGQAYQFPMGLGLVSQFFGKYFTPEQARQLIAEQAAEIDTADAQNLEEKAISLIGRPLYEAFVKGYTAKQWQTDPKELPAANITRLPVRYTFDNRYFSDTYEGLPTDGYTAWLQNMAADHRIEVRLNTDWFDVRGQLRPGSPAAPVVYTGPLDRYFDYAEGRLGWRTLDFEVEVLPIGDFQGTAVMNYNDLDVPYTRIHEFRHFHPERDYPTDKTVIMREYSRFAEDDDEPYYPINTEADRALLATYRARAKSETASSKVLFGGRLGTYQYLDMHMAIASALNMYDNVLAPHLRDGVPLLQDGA
# GDH-TPI inh = GDH-TPI coupling enzyme inhibitors, primary screen, artefact control for M. tuberculosis FBA inhibitor project, biochemical, absorbance, full deck; GDH-TPI coupled enzyme counterscreen, NADH absorbance; inhibition, % at 4.8 µM; actives 1.2% (n = 360,000); AID 588335, 2011; in the data active = inhibition above about 30%;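 note: 0% = DMSO wells and 100% = wells lacking the enzyme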
# Mtb betalactam = beta-lactam sensitization of Mtb H37Rv, H37Rv; actives 0.27% (n = 330,000); inhibition, % at 25 µM; AID 434955, 2010; M. tuberculosis H37Rv growth with meropenem, percent inhibition; call rule not given here;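 note: growth measured after seven days incubation then overnight dye step; 0% = bacteria only wells and 100% = bacteria with antibiotic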
# Active calls of the source: *; x = not tested or not shown; + = active, no number.
SMILES,RecA intein inh,Mtb FBA inh,Rv3671c protease,Mtb UGM inh,GDH-TPI inh,Mtb betalactam
O=C(O)COc1ccc2c3c(c(=O)oc2c1)CCCC3,-3.3,0.4,-4.3,2.0,6.4,-1.7
CC(CC(=O)c1ccccc1)=NCC(O)CN=C(C)CC(=O)c1ccccc1 (stereo unspecified),x,-0.2,x,x,54.9*,x
COc1ccc(N(C)S(=O)(=O)c2cccc(C(=O)OCC(=O)c3c(N)n(C)c(=O)n(C)c3=O)c2)cc1,x,-2.3,-20.5,-0.5,1.7,-7.7
COc1ccccc1CNC(=O)COC(=O)c1ccccc1SCC(=O)N1CCCC1,1.1,-2.6,-7.7,0.7,-4.9,-12.3
O=C(/C=C/N1CCOCC1)c1ccc(-c2ccccc2)cc1,2.3,-4.8,-16.7,0.6,38.0*,-7.8
Cc1cccn2c(=O)c3cc(C(=O)NCc4ccco4)c(=N)n(CCOCCO)c3nc12,-202.3,+,10.9,-1.8,16.4,3.7
COCc1c(C(=O)N/N=C/c2ccc(C)o2)nnn1-c1nonc1N,-3.0,-3.4,-0.9,0.6,38.1*,-2.9
O=C(O)c1cc2c(s1)-c1ccccc1OC2,-2.1,+,7.9,x,22.7,-1.0
O=c1c2ccccc2oc2c1ccc1ccccc12,x,36.0*,x,x,3.6,x
CCC1(CC)C(=O)N(c2ccccc2)C(=N)N(c2ccccc2)C1=O,x,4.3,x,x,13.6,x
Nn1c(COc2ccccc2F)nnc1SCC(=O)NC1CCCCC1,0.0,-0.3,1.6,0.1,4.6,-15.5
COc1ccccc1/C=C/C=N/NC(=O)c1ccc(=O)n(C)c1,-1.1,1.9,0.6,-0.4,50.9*,5.9
O=C(/C=C/[C@H]1O[C@@H](n2ccc(=O)[nH]c2=O)[C@H](O)[C@@H]1O)NCc1cccc2ccccc12,x,8.0,x,x,x,x
O=C1c2c(O)cc(O)cc2O[C@H](c2ccc(O)c(O)c2)[C@H]1O,-8.0,0.4,-2.7,-2.8,22.7,1.5
Cc1c(CCC(=O)O)c(=O)n2c([nH]c3ccccc32)c1C#N,-8.6,+,7.4,-0.1,9.3,3.0
O=C(Cc1ccsc1)N1CCN(S(=O)(=O)c2ccccc2F)CC1,x,4.6,1.4,-0.6,6.9,-2.3
CCCCC(=O)OCc1c(-c2ccccc2)ncc2ccccc12,x,-0.2,-5.4,2.8,3.1,11.4
CS(=O)(=O)c1ccc2nc(NC(=O)c3ccco3)sc2c1,-3.0,-2.4,1.1,-2.8,46.0*,-1.9
CCOC(=O)/C(=C/c1c(C)n(C)c2ccc([N+](=O)[O-])cc12)C(C)=O,-1.6,-8.2,-1.3,0.1,31.5*,-2.9
O=C(NCCCN1CCOCC1)c1c(F)cccc1F,1.5,-2.6,4.6,-1.2,-5.5,-0.2
CN(C)c1ccc(/C=N/NC(=O)CSc2ccccn2)cc1,-1.4,1.5,-3.0,-2.1,60.0*,17.9
Cc1nc2ccccc2n1CC(=O)c1ccc(O)c(O)c1,x,1.5,4.4,-0.7,25.9,-5.9
Cc1cc([N+](=O)[O-])nn1Cc1ccc(C(=O)N/N=C/c2ccc(O)cc2O)cc1,2.1,-1.1,20.2,-1.7,43.6*,8.5
Cc1ccc(/C=N/N=C2/NC(=O)C(CC(=O)Nc3ccc(Cl)cc3)S2)o1 (stereo unspecified),0.4,-0.7,-0.3,-0.9,41.2*,-6.3
c1ccc(C(c2nnnn2C2CCCCC2)N2CCc3ccccc3C2)nc1 (stereo unspecified),6.1,68.7*,-27.4,-1.2,2.5,10.0
Cc1ccc(NC(=O)C2CCN(S(=O)(=O)c3ccc4c(c3)CCCC(=O)N4)CC2)c(Br)c1,-2.1,3.8,-14.9,-1.3,8.4,-3.6
Cc1cc(Nc2ccc(O)cc2)n2c(nc3ccccc32)c1C#N,1.3,3.7,4.8,-0.7,-0.6,6.4
